This is a sample that favours compounds with a hit; in the whole collection about 4.6% have one here.
FAS TE block: FAS thioesterase domain inhibitors, primary screen, biochemical, fluorescence intensity, uHTS; inhibition, % at 15 µM; 360,000 tested, 0.67% active; Fatty acid synthase (Homo sapiens), P49327; recombinant FAS-TE, OMFH fluorogenic substrate, fluorescence endpoint;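 active = compounds whose normalised, plate-corrected inhibition of enzyme fluorescence in the single-dose primary screen is 50% or more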
ADAM10 inh: human ADAM10 inhibitors, primary screen, biochemical, QFRET, HTS; inhibition, % at 7 µM; Disintegrin and metalloproteinase domain-containing protein 10 (Homo sapiens), O14672; recombinant ADAM10, EDANS/DABCYL FRET peptide cleavage, 3 h; 370,000 tested, 0.62% active; AID 720582, 2013;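 active = inhibition above a per-campaign cutoff equal to the mean of compounds falling between control-based bounds plus 3 SD, cut at about 20% in these data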
Target sequence (O14672 214-748 limits assumed): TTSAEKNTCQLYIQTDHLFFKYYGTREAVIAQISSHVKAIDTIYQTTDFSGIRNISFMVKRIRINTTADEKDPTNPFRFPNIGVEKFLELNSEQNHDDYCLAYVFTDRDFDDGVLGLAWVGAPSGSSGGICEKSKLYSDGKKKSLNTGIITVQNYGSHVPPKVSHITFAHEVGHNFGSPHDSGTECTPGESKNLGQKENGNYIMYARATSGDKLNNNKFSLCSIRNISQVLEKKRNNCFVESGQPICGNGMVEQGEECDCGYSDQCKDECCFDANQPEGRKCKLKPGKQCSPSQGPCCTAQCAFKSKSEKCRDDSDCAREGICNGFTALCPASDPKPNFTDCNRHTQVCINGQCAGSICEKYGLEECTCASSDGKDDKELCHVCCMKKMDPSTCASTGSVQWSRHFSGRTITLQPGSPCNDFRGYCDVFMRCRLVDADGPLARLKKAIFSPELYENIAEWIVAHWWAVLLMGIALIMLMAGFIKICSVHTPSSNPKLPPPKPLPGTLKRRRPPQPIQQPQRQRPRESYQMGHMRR
proKLK7 act: proKLK7 zymogen activators, primary screen, biochemical, fluorescence intensity; Kallikrein-7 (Homo sapiens), P49862; purified proKLK7, EDANS-DABCYL substrate fluorescence; 100% is mature enzyme control, 0% vehicle; activation, % at 7 µM; 370,000 tested, 0.9% active; AID 652039, 2013;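 active = activation above the mean of all tested compounds plus 3 SD, computed per campaign excluding outliers beyond control limits, cut at about 13% in these data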
NR3A LBD binder: binders of NR3A ligand-binding domain, primary screen, biophysical, differential scanning fluorimetry, uHTS; NR3A LBD differential scanning fluorimetry, Tm shift; 0% = protein alone, 100% = glycine-bound protein; Glutamate receptor ionotropic, NMDA 3A (GRIN3A) ligand-binding domain; Tm shift relative to glycine control, % at 25 µM; 340,000 tested, 2.5% active;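 active = melting temperature shift of at least 10% of the positive control shift, at one fixed dose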
ADAM17 inh: ADAM17 inhibitors, primary screen, biochemical, QFRET; Disintegrin and metalloproteinase domain-containing protein 17 (Homo sapiens), P78536; inhibition, % at 6.95 µM; recombinant ADAM17, EDANS/DABCYL FRET peptide cleavage; 370,000 tested, 0.83% active;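 active = inhibition above the mean of compounds lying between control limits plus 3 SD, set per campaign, cut at about 8.5% in these data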
FAS-TE inh conf: FAS thioesterase domain inhibitors, confirmation, biochemical, fluorescence intensity, single concentration | recombinant FAS-TE, OMFH fluorogenic substrate | 2,300 tested, 45% active | inhibition, % at 15 µM | AID 624325, 2012 | shares compounds with FAS TE block;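 active = compounds inhibiting the enzyme by at least 50% at 15 µM in any one of the replicates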
Numbers stand for hits; - = inactive; . = no result shown.

SMILES	FAS TE block	ADAM10 inh	proKLK7 act	NR3A LBD binder	ADAM17 inh	FAS-TE inh conf
NC(=O)c1ccsc1NC(=O)CCS(=O)(=O)c1ccccc1	-	-	-	-	-	.
COC(=O)C1CCN(C(=O)CN2CCC(C(=O)c3ccc(C)cc3)CC2)CC1	.	-	-	.	-	.
CC(C)(C)c1ccc(NC(=O)COC(=O)CCN2C(=O)c3cccc([N+](=O)[O-])c3C2=O)cc1	83	-	-	-	-	-
Cc1c(C)c2ccc(OCC(=O)N3CCN(c4ccccc4)CC3)cc2oc1=O	56	.	.	-	.	64
CN1CCCCc2c1nc1ccccc1c2N (tested in a mixture with another compound)	-	-	-	-	-	.
O=C(COC(=O)c1cccc([N+](=O)[O-])c1)NC1CCCC1	61	-	-	-	-	68
O=C(NC1CCCCCCC1)c1cc([N+](=O)[O-])ccc1Cl	66	-	-	-	-	65
Cc1csc(NC(=O)CCn2c(=O)oc3ccccc32)n1	-	-	-	-	-	.
COC(=O)[C@@]12CCCCC=C1N(CCc1ccc(Cl)cc1)C(=O)[C@H]2CC(=O)NCc1cccc2ccccc12	.	-	-	.	-	.
CC(Oc1cccc([N+](=O)[O-])c1)C(=O)NCCC1=CCCCC1 (stereo unspecified)	72	-	-	-	-	-
Cn1nnnc1SCc1ccc(C(=O)Nc2nccs2)cc1	-	-	-	-	-	.
CC(C)(C)C(=O)Nc1nc(C2CCCN2S(=O)(=O)c2ccc(Cl)cc2)cs1 (stereo unspecified)	55	-	-	-	-	65
Cc1cccc(C)c1NC1=C(Cl)C(=O)OC1OC(=O)c1ccccc1 (stereo unspecified)	64	-	-	-	-	29
O=C(C[C@H]1C[C@H](C(=O)N2CCOCC2)[C@@]2(CCC3CCCC3)c3[nH]c4ccc(Cl)cc4c3CCN2C1=O)NCCN1CCOCC1	85	-	-	-	-	76
O=C(NCc1ccc2c(c1)OCO2)c1cc([N+](=O)[O-])ccc1N1CCCCC1	64	-	-	-	-	54
COc1cccc(NC(=O)C2CCCN2C(=O)NC2CCC(C)CC2)c1 (stereo unspecified)	.	-	-	.	-	.
COc1ccc(CN(C)C(=O)C2CCCN(c3nc4ccccc4o3)C2)cc1 (stereo unspecified)	.	-	-	.	-	.
CC(C)N(C(=O)CSc1nnc(NC(=O)c2ccco2)s1)C(C)C	-	-	-	-	-	.
CCOC(=O)c1cnc(-c2ccccc2)nc1Oc1ccc(Cl)c(Cl)c1	-	-	-	-	-	.
Cc1ccc(OC(=O)CCS(=O)(=O)c2ccc(C)cc2)cc1	-	-	-	-	-	.
Cc1cc(C(F)(F)F)nn1CC(=O)NNC(=S)Nc1ccc(Cl)cc1	-	-	-	-	-	.
Cc1ccc(S(=O)(=O)c2nnn3c2nc(N2CCC(C(N)=O)CC2)c2ccccc23)cc1C	53	-	-	-	-	61
O=C(/C=C/c1cccc([N+](=O)[O-])c1)NCCSCc1ccc(Cl)cc1Cl	59	-	-	-	-	58
Cc1ccc(S(=O)(=O)N2[C@@H](c3ccc(C(C)(C)C)cc3)C(C(=O)O)=CC[C@H]2c2ccc(C(C)C)cc2)cc1	76	22	-	-	-	-
C/C(=N\Nc1ncc(Br)cn1)c1cccc([N+](=O)[O-])c1	-	-	-	-	-	.
SMILES	FAS TE block	ADAM10 inh	proKLK7 act	NR3A LBD binder	ADAM17 inh	FAS-TE inh conf
COc1ccc(C2C3=C(CC(C)(C)CC3=O)Nc3nc(C)nn32)cc1OC (stereo unspecified)	-	-	-	-	-	.
CCOC(=O)CC[C@@H]1CC[C@]2(CCCN(C(=O)c3ccco3)C2)O1	.	-	-	.	-	.
O=C1Nc2cc(Cl)c(Cl)cc2N(O)N1c1ccc(Cl)c(Cl)c1	62	-	-	-	-	67
COCCCNC(=O)C[C@H]1C[C@H](C(=O)N2CCOCC2)[C@@]2(CCC3CCCC3)c3[nH]c4ccc(Cl)cc4c3CCN2C1=O	86	-	-	-	-	-
O=C(Oc1ccc[nH]c1=O)c1ccccc1	-	-	-	.	-	.
CCOC(=O)Cn1cc(CN2C(C(=O)OC)CN(Cc3ccc(F)cc3)CCS2(=O)=O)nn1 (stereo unspecified)	.	-	-	.	-	.
Cc1ccc2c(COC(=O)CC3Sc4ccccc4NC3=O)cc(=O)oc2c1C (stereo unspecified)	-	-	-	-	-	.
CCN(CC)CCN(CC(=O)Nc1c(C)cc(C)cc1C)C(=O)c1ccccc1	-	-	-	-	-	.
COC(=O)C[C@@H]1CC[C@H]2[C@@H](COc3ccc(NC(=O)Nc4ccccc4)cc3C(=O)N2C)O1	.	-	-	.	-	.
COc1ccc(-n2c(SCc3ccc([N+](=O)[O-])cc3)nnc2-c2ccccc2)cc1	56	-	-	-	-	51
CCC(O)(c1ccc(NC(=O)OC(C)(C)C)cc1)c1cc(OC)cc(OC)c1 (stereo unspecified)	.	-	-	.	-	.
CC(C(=O)NCCC1=CCCCC1)c1ccc([N+](=O)[O-])cc1 (stereo unspecified)	70	-	-	-	-	69
N#CCSc1nc2c(sc(=S)n2Cc2ccco2)c(=O)n1-c1ccc(F)cc1	58	-	-	-	-	-
COC(=O)C1CN(Cc2cn(Cc3ccc(F)cc3)nn2)CCS(=O)(=O)N1Cc1ccc(F)cc1 (stereo unspecified)	.	-	-	.	-	.
Cc1c(Br)c(=O)oc2c(Br)c(O)c(O)cc12	-	-	-	-	-	.
Cc1nc2ccc(NC(=S)N3CCCC3)cc2nc1C	-	-	-	-	-	.
Cc1ccc(NC(=O)c2ccc(Cl)c(S(=O)(=O)Nc3c(C)n(C)n(-c4ccccc4)c3=O)c2)cc1Cl	76	-	-	-	-	-
O=C(COc1ncnc2cc([N+](=O)[O-])ccc12)N(CCc1ccccc1)Cc1ccccc1	62	-	-	-	-	52
COC(=O)C[C@@H]1CC[C@H]2[C@@H](COc3ccc(NC(=O)Nc4ccc(C)cc4)cc3C(=O)N2C)O1	.	-	-	.	-	.
CC1(C(=O)Nc2ccc(Cl)c(Cl)c2)CCN1C(=O)CC1CCCC1 (stereo unspecified)	62	-	-	.	-	54
CN(C)c1cccc(-c2cnc(N3CCC(C(N)=O)CC3)nc2)c1	.	-	.	.	-	.

Compound activity as filed in PubChem.
